Results published in the supplement of paper PMC8007513.
Where a name gives a salt, the structure may show the parent alone. ± gives the standard error. Among all 1,300 compounds or so, about 75 (6%) showed an effect of 50% or more. For the sample, strong results were picked, then their nearest neighbours and some compounds at random.

Test system: Trichoderma virens ATCC 9645
Test: growth yield (OD600) relative to untreated control; higher = less growth inhibition
Settings: compound concentration: 100 uM
Method in brief: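 Trichoderma virens ATCC 9645 spores from 7-day potato dextrose agar plates were suspended in potato dextrose broth at 15,000 spores ml^−1. Aliquots of 100 μl with library compounds at 100 μM final, with or without a co-applied biocide at 200 ng ml^−1, were grown in 96-well plates at 30 °C. OD600 was read at 40 h and 72 h on a BioTek EL800. Growth is expressed relative to the control without either agent, as means of duplicate screens.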

Row | Compound | growth yield (40 h) | growth yield (72 h)
1 | OCCN1CCN(CCCN2c3ccccc3C=Cc3ccccc32)CC1 [Opipramol dihydrochloride] | 91.3 ± 1.1% | 98.1 ± 1.4%
2 | CC(C)(CO)C(O)C(=O)NCCCO (stereo not drawn) [Panthenol (D)] | 100 ± 4.5% | 98.1 ± 3%
3 | CCOC(=O)O[C@]1(C(=O)COC(=O)CC)CC[C@H]2[C@@H]3CCC4=CC(=O)C=C[C@]4(C)[C@H]3[C@@H](O)C[C@@]21C [Prednicarbate] | 118 ± 3% | 114 ± 2.8%
4 | C[C@@H]1C[C@H]2[C@@H]3C[C@H](F)C4=CC(=O)C=C[C@]4(C)[C@@]3(Cl)[C@@H](O)C[C@]2(C)[C@H]1C(=O)COC(=O)C(C)(C)C [Clocortolone pivalate] | 107 ± 4% | 100 ± 5.7%
5 | O=C(O)CCNC(=O)c1ccc(/N=N/c2ccc(O)c(C(=O)O)c2)cc1 [Balsalazide Sodium] | 107 ± 1.4% | 101.9 ± 0.84%
6 | Cc1cc(=O)oc2cc(O)ccc12 [Hymecromone] | 101 ± 0.32% | 97.01 ± 0.94%
7 | Cc1cc(C2CCCCC2)n(O)c(=O)c1 [Ciclopirox ethanolamine] | 1.27 ± 1.3% | 1.15 ± 1.1%
8 | OCCN1CCN(CC/C=C2/c3ccccc3Sc3ccc(Cl)cc32)CC1 [Zuclopenthixol dihydrochloride] | 15.1 ± 1.8% | 60.4 ± 5.7%
9 | CC(C(=O)O)c1ccc2c(c1)[nH]c1ccc(Cl)cc12 (stereo not drawn) [Carprofen] | 40.7 ± 15% | 88.9 ± 8%
10 | CCCCCCNC(=O)n1cc(F)c(=O)[nH]c1=O [Carmofur] | 16.4 ± 0.48% | 33.1 ± 5.5%
11 | COc1ccc(C(Cl)=C(c2ccc(OC)cc2)c2ccc(OC)cc2)cc1 [Chlorotrianisene] | 101 ± 2.7% | 96.7 ± 1.5%
12 | CN(C)CCN(Cc1ccc(Cl)cc1)c1ccccn1 [Chloropyramine hydrochloride] | 98.8 ± 1.9% | 96.2 ± 2.6%
13 | CCCCOc1cc(C(=O)NCCN(CC)CC)c2ccccc2n1 [Dibucaine] | 101.02 ± 1e-14% | 98.37 ± 0.21%
14 | CC(C)(C)CC(C)(C)c1ccc(OCCOCC[N+](C)(C)Cc2ccccc2)cc1 [Benzethonium chloride] | 1.75 ± 0.16% | 1.78 ± 0.1%
15 | O=C1CN(/N=C/c2ccc(-c3ccc([N+](=O)[O-])cc3)o2)C(=O)N1 [Dantrolene sodium salt] | 93.4 ± 2.2% | 99.7 ± 1.4%
16 | C[N+](C)(CCOc1ccccc1)Cc1ccccc1.O=C([O-])c1cc2ccccc2cc1O [Bephenium hydroxynaphthoate] | 73.2 ± 1.1% | 79.6 ± 2.2%
17 | COc1ccc2cc([C@@H](C)C(=O)O)ccc2c1 [(R) -Naproxen sodium salt] | 84.5 ± 7% | 87.2 ± 6.4%
18 | C=C1C[C@H]2[C@@H]3C=C(C)C4=CC(=O)CC[C@]4(C)[C@H]3CC[C@]2(C)[C@@]1(OC(C)=O)C(C)=O [Melengestrol acetate] | 96.6 ± 1.6% | 94.5 ± 2.4%
19 | CCC(=O)OCC(=O)[C@@]1(OC(=O)CC)[C@@H](C)C[C@H]2[C@@H]3CCC4=CC(=O)C=C[C@]4(C)[C@@]3(Cl)[C@@H](O)C[C@@]21C [Beclomethasone dipropionate] | 103 ± 7.8% | 98.7 ± 3%
20 | COc1cc(N)c(Cl)cc1C(=O)NC1CCN(CCCOc2ccc(F)cc2)CC1OC (configuration not stated) [Cisapride] | 108% | 109%
21 | CCCCCOC(=O)Nc1nc(=O)n([C@@H]2O[C@H](C)[C@@H](O)[C@H]2O)cc1F [Capecitabine] | 105.2 ± 0.64% | 103.2 ± 0.84%

Row | Compound | growth yield (40 h) | growth yield (72 h)
22 | OCCN1C[C@H](O)[C@@H](O)[C@H](O)[C@H]1CO [Miglitol] | 101 ± 3% | 103 ± 3.1%
23 | CN(C)CCCN1c2ccccc2Sc2ccc(C(F)(F)F)cc21 [Triflupromazine hydrochloride] | 74.66 ± 0.32% | 92.1 ± 2.1%
24 | CCOc1ccccc1OCC1CNCCO1 (stereo not drawn) [Viloxazine hydrochloride] | 99.6 ± 1.8% | 96.4 ± 1.4%
25 | CCOC(=O)N1CCC(=C2c3ccc(Cl)cc3CCc3cccnc32)CC1 [Loratadine] | 19.2 ± 12% | 73.6%
26 | OC(CNCC(O)C1CCc2cc(F)ccc2O1)C1CCc2cc(F)ccc2O1 (stereo not drawn) [Nebivolol hydrochloride] | 95 ± 16% | 114 ± 14%
27 | CC(=O)N1CCN(c2ccc(OCC3COC(Cn4ccnc4)(c4ccc(Cl)cc4Cl)O3)cc2)CC1 (configuration not stated) [Ketoconazole] | 2.22 ± 1.3% | 1.68 ± 0.84%
28 | CCCC(=O)Nc1ncnc2c1ncn2[C@@H]1O[C@@H]2COP(=O)(O)O[C@H]2[C@H]1OC(=O)CCC [Bucladesine sodium salt] | 97.69 ± 0.79% | 97.75 ± 0.42%
29 | CN1CCCN=C1/C=C/c1cccc(O)c1 [Oxantel pamoate] | 93.4 ± 0.64% | 99.8 ± 1.1%
30 | CCOCCn1c(N2CCCN(C)CC2)nc2ccccc21 [Emedastine] | 98.96 ± 0.16% | 96.9 ± 2.7%
31 | c1ccc(-c2ccc(C(c3ccccc3)n3ccnc3)cc2)cc1 (stereo not drawn) [Bifonazole] | 2.86 ± 1.9% | 1.99 ± 0.94%
32 | CCCCc1ncc(/C=C(\Cc2cccs2)C(=O)O)n1Cc1ccc(C(=O)O)cc1 [Eprosartan mesylate] | 98.3 ± 5.6% | 94.08 ± 0.94%
33 | CC(COc1ccccc1)NC(C)C(O)c1ccc(O)cc1 (stereo not drawn) [Isoxsuprine hydrochloride] | 101 ± 1.1% | 98.6 ± 2.3%
34 | CCCCNc1ccc(C(=O)OCCN(C)C)cc1 | 99.752 ± 2.2e-14% | 102 ± 3.4%
35 | CO[C@H]1/C=C/O[C@@]2(C)Oc3c(C)c(O)c4c(O)c(c(/C=N/N5CCN(C6CCCC6)CC5)c(O)c4c3C2=O)NC(=O)/C(C)=C\C=C\[C@H](C)[C@H](O)[C@@H](C)[C@@H](O)[C@@H](C)[C@H](OC(C)=O)[C@@H]1C [Rifapentine] | 84.5% | 94%
36 | C[C@@H]1CCC[C@H](C)N1NC(=O)c1ccc(Cl)c(S(N)(=O)=O)c1 [Clopamide] | 99.6 ± 1.8% | 103 ± 3%
37 | CCN(CC)CCOC(=O)C1(c2ccc([N+](=O)[O-])cc2)CCCC1 [Nitrocaramiphen hydrochloride] | 101% | 103.3 ± 0.52%
38 | Nc1nc(=O)c2nc(CNc3ccc(C(=O)N[C@@H](CCC(=O)O)C(=O)O)cc3)cnc2[nH]1 [Folic acid] | 102 ± 1.4% | 104.7 ± 0.42%
39 | COc1ccccc1N1CCN(CC(O)COc2cccc3ccccc23)CC1 (stereo not drawn) [Naftopidil dihydrochloride] | 97.4 ± 1.1% | 110.22 ± 0.1%
40 | N=C(N)N/N=C/c1c(Cl)cccc1Cl [Guanabenz acetate] | 91.5 ± 1.9% | 90.7 ± 3.2%
41 | CCCCCNC(=N)N/N=C/c1c[nH]c2ccc(OC)cc12 [Tegaserod maleate] | 5.24 ± 0.16% | 3.88 ± 0.52%
